Experimental data published in ChEMBL document CHEMBL1961873, “Compounds: GSK PKIS; Assays: Nanosyn kinase panel” (2012).

Tests used:
[1] = target: Sphingosine kinase 1 (Homo sapiens) (UniProt Q9NYA1); details: at 1 µM;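 further: mean SPHK1 inhibition value reported from the GSK PKIS kinase panel screen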
[2] = target: T1, Sphingosine kinase 2 (Homo sapiens) (UniProt Q9NRA0); details: at 0.1 µM
T1 sequence (whole entry): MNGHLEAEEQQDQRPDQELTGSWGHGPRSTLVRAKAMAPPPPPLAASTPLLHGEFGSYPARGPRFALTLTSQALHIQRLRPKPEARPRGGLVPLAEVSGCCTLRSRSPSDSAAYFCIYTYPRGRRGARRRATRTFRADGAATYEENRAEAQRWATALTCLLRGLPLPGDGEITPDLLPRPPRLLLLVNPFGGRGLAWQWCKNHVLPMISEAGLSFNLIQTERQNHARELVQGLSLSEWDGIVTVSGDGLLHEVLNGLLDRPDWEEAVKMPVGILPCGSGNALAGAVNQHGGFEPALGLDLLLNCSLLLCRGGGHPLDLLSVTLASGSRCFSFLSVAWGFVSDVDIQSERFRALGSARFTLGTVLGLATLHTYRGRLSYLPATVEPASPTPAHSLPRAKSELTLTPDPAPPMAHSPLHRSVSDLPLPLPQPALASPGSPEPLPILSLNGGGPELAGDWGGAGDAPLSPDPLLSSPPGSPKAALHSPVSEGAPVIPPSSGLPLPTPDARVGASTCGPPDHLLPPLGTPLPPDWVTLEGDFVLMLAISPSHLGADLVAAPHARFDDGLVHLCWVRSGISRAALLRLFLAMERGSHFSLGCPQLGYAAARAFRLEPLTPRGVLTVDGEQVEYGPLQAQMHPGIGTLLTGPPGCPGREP

[3] = target: T1, Sphingosine kinase 2 (Homo sapiens); details: at 1 µM
[4] = target: Casein kinase II subunit alpha (Homo sapiens) (UniProt P68400); details: at 0.1 µM
Chain of Casein kinase II subunit alpha (Homo sapiens) (P68400 whole entry, looked up): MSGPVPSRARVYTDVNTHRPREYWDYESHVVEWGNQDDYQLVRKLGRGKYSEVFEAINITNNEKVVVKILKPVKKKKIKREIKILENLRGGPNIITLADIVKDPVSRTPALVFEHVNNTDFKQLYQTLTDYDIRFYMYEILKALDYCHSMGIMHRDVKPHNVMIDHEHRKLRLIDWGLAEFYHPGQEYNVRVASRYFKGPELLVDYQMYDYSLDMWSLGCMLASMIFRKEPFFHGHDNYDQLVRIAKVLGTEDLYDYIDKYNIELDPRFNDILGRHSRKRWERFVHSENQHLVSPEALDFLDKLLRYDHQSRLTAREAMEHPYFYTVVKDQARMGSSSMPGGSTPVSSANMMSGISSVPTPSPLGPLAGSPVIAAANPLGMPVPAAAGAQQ

[5] = target: Casein kinase II subunit alpha (Homo sapiens) (UniProt P68400); details: at 1 µM
[6] = target: T2, Inhibitor of nuclear factor kappa-B kinase subunit alpha (Homo sapiens) (UniProt O15111); details: at 0.1 µM
T2 sequence (whole entry): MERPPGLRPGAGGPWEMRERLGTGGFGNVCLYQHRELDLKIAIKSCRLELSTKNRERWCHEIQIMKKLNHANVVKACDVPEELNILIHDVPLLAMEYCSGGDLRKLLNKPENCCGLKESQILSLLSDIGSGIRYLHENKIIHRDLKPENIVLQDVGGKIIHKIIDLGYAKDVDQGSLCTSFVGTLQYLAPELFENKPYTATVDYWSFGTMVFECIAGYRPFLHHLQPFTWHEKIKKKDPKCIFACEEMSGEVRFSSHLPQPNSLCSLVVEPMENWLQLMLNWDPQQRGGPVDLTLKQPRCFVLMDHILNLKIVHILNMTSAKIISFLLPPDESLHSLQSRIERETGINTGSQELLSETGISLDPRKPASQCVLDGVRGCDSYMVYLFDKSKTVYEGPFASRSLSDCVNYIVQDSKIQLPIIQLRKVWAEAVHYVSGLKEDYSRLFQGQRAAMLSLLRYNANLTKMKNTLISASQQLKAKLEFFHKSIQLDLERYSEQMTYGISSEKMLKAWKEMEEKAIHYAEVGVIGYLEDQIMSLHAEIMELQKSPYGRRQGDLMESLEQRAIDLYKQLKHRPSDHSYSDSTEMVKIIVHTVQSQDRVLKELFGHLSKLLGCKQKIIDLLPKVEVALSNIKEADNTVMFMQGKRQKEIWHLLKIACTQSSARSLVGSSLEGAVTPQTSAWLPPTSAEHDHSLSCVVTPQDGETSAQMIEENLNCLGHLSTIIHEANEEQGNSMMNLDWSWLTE

[7] = target: T2, Inhibitor of nuclear factor kappa-B kinase subunit alpha (Homo sapiens); details: at 1 µM
[8] = target: T3, Inhibitor of nuclear factor kappa-B kinase subunit beta (Homo sapiens) (UniProt O14920); details: at 0.1 µM
T3 sequence (whole entry): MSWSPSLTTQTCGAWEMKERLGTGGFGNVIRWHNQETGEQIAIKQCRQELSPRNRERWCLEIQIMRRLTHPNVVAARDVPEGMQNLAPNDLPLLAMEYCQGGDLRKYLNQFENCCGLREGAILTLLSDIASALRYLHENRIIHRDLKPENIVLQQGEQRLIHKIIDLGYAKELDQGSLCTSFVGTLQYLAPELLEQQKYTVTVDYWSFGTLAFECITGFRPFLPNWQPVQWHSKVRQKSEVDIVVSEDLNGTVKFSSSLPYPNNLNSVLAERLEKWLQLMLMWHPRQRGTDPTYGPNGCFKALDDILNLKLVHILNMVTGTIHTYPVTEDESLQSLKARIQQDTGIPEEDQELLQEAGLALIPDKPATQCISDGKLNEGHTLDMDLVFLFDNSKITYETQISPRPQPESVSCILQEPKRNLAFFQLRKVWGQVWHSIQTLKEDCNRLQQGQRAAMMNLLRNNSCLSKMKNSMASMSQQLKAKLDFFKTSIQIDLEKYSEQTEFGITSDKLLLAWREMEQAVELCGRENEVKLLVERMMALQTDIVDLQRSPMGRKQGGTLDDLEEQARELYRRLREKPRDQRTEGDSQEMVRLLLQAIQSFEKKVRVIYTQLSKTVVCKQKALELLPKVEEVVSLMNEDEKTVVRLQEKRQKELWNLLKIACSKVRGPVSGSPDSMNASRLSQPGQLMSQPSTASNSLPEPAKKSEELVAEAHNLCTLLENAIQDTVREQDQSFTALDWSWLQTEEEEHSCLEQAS

[9] = target: T3, Inhibitor of nuclear factor kappa-B kinase subunit beta (Homo sapiens); details: at 1 µM
[10] = target: T4, Inhibitor of nuclear factor kappa-B kinase subunit epsilon (Homo sapiens) (UniProt Q14164); details: at 0.1 µM
T4 sequence (whole entry): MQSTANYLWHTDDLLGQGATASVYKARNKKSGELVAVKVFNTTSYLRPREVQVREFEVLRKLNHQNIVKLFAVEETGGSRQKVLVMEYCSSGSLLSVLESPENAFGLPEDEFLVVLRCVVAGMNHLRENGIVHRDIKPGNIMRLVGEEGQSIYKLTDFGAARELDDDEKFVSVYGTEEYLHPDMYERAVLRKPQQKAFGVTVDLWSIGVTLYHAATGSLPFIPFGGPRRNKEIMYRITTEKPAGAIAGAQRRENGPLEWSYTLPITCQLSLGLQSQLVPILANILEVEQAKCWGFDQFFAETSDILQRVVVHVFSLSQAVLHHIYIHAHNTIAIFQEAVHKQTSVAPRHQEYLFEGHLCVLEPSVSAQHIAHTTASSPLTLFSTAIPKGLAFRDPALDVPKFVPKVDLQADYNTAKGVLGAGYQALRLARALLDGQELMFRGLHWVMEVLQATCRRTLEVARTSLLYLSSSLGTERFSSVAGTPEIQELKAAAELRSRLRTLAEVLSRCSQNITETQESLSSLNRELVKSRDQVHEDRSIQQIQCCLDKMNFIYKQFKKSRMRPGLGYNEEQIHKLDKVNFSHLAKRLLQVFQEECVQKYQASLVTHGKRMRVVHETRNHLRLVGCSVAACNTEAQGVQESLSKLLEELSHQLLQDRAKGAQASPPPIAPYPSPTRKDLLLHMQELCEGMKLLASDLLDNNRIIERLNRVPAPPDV

[11] = target: T4, Inhibitor of nuclear factor kappa-B kinase subunit epsilon (Homo sapiens); details: at 1 µM
[12] = target: T5, Serine/threonine-protein kinase Nek1 (Homo sapiens) (UniProt Q96PY6); details: at 0.1 µM
T5 sequence (whole entry): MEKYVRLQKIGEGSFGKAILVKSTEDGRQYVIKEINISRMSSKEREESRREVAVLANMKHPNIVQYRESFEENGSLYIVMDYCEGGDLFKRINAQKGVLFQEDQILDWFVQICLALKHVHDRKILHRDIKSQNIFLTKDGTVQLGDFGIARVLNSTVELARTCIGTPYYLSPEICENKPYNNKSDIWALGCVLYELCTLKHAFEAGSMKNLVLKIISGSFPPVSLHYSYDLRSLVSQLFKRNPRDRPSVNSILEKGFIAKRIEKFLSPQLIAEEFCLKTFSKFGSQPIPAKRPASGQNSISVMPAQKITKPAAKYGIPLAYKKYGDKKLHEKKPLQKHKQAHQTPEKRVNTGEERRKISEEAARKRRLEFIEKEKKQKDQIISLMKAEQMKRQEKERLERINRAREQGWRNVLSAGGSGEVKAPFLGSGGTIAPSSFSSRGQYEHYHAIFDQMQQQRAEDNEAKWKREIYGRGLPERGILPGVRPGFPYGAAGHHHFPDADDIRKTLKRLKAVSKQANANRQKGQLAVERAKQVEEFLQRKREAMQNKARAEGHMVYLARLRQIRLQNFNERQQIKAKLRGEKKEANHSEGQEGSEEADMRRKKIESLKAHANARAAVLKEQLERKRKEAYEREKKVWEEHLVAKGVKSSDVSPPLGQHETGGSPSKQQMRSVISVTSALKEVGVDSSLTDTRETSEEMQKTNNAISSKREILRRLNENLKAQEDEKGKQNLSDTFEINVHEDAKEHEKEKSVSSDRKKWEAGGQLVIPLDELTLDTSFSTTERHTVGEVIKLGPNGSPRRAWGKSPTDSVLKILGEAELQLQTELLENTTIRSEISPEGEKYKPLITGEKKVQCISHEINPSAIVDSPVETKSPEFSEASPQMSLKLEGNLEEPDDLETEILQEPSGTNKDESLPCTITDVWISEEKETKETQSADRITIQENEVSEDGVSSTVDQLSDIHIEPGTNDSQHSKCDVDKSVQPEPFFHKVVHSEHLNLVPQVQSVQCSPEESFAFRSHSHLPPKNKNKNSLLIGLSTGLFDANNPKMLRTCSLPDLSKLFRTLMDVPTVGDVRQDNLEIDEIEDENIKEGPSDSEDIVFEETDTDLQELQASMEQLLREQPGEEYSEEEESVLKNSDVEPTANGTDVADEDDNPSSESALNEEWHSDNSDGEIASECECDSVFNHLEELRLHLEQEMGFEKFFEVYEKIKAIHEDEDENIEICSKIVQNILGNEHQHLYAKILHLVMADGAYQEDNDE

[13] = target: T5, Serine/threonine-protein kinase Nek1 (Homo sapiens); details: at 1 µM
[14] = target: T6, Serine/threonine-protein kinase Nek2 (Homo sapiens) (UniProt P51955); details: at 0.1 µM
T6 sequence (whole entry): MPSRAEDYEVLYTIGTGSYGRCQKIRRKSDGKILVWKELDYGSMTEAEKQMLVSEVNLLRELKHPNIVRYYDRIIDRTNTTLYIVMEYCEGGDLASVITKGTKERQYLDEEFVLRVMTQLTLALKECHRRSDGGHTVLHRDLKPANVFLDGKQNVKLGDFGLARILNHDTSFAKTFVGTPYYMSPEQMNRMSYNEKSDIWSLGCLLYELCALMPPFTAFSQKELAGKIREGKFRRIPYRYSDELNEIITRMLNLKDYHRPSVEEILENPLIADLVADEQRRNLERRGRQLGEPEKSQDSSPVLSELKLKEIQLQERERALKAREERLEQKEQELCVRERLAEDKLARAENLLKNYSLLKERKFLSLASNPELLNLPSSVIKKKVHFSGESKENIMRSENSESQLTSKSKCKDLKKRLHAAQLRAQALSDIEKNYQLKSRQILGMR

[15] = target: T6, Serine/threonine-protein kinase Nek2 (Homo sapiens); details: at 1 µM
[16] = target: Serine/threonine-protein kinase Nek6 (Homo sapiens) (UniProt Q9HC98); details: at 0.1 µM
Chain of Serine/threonine-protein kinase Nek6 (Homo sapiens) (Q9HC98 whole entry): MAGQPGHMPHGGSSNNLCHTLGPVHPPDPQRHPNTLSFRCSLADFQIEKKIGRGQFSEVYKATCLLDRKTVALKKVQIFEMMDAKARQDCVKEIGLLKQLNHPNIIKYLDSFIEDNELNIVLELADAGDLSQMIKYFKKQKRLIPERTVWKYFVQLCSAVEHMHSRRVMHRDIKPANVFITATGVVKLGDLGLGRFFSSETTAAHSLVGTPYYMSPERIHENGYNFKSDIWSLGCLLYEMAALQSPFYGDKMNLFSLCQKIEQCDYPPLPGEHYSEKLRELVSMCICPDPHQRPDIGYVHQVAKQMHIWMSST

[17] = target: Serine/threonine-protein kinase Nek6 (Homo sapiens) (UniProt Q9HC98); details: at 1 µM
[18] = target: Serine/threonine-protein kinase Nek7 (Homo sapiens) (UniProt Q8TDX7); details: at 0.1 µM
Chain of Serine/threonine-protein kinase Nek7 (Homo sapiens) (Q8TDX7 whole entry, looked up): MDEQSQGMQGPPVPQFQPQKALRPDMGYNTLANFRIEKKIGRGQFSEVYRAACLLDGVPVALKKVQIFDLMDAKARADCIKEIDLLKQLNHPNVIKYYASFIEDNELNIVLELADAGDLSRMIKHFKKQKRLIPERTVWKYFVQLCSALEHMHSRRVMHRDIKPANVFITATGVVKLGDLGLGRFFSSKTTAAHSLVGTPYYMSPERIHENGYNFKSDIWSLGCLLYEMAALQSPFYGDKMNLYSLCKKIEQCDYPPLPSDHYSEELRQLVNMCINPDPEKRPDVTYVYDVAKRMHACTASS

[19] = target: Serine/threonine-protein kinase Nek7 (Homo sapiens) (UniProt Q8TDX7); details: at 1 µM
[20] = target: T7, Serine/threonine-protein kinase Nek9 (Homo sapiens) (UniProt Q8TD19); details: at 0.1 µM;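 further: reported value is the mean percent inhibition of NEK9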
T7 sequence (whole entry): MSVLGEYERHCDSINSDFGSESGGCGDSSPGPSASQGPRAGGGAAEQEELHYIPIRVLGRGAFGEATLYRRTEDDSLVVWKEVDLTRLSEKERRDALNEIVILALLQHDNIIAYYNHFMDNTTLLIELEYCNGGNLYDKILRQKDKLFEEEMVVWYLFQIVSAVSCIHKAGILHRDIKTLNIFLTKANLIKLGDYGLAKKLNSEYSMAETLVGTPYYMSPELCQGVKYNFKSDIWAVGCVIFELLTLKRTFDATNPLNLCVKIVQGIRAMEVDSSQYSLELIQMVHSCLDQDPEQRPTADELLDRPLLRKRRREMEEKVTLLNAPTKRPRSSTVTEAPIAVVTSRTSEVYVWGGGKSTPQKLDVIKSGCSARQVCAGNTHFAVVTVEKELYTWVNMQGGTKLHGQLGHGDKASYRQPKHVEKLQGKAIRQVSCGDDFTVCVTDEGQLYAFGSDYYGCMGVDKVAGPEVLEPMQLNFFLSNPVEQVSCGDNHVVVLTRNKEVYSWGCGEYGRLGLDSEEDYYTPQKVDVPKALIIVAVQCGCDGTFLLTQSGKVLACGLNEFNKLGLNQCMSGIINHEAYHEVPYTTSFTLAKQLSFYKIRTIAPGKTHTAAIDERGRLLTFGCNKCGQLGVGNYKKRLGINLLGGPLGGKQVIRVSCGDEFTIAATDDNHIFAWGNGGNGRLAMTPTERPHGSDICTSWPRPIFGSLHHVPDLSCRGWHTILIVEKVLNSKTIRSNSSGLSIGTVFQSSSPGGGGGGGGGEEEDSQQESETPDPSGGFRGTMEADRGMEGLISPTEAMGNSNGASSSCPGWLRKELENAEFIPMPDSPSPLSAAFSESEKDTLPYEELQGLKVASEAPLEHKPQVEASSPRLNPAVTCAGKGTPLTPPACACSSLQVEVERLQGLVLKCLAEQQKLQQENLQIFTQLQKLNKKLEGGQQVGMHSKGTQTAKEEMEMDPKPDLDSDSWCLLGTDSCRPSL

Chain of Sphingosine kinase 1 (Homo sapiens) (Q9NYA1 whole entry): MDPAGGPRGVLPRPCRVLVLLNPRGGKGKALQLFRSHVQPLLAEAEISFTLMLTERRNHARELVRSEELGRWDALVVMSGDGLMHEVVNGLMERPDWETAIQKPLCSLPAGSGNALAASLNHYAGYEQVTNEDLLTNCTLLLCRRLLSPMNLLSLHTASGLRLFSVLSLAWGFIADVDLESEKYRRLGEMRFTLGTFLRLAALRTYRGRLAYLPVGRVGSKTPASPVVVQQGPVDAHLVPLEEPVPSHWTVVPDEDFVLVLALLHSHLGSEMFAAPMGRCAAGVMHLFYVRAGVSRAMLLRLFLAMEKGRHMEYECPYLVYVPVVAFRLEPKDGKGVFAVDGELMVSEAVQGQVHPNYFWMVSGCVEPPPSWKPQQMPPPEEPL

## COc1cc2c(cc1Nc1nc(N3CCc4ccccc43)c3cc[nH]c3n1)N(C(=O)CN(C)C)CC2
[1]
  inhibition: -1.12%
[2]
  inhibition: -0.36%
[3]
  inhibition: 0.81%
[4]
  inhibition: 0.13%
[5]
  inhibition: -9.3%
[6]
  inhibition: 2.9%
[7]
  inhibition: 0.37%
[8]
  inhibition: 4.25%
[9]
  inhibition: -1.42%
[10]
  inhibition: 0.88%
[11]
  inhibition: -0.46%
[12]
  inhibition: 1.31%
[13]
  inhibition: 1%
[14]
  inhibition: 2.74%
[15]
  inhibition: 3.53%
[16]
  inhibition: 0.8%
[17]
  inhibition: -0.68%
[18]
  inhibition: 3.4%
[19]
  inhibition: 3.29%
[20]
  inhibition: 4.32%
